Source: PubChem BioAssay (NCI)
Compounds without any hit were thinned out: in the full panel of roughly 79,000, 15% have a hit. Calls of active or inactive are those of the source. No stated cut-off is given here; in the data, active means growth inhibition above about 70%; inactive means the rest.

How the values were obtained:
[1] = NCI Yeast Anticancer Drug Screen. Data for the mec2-1 strain (AID 157); details: S. cerevisiae mec2-1 strain, hits give high values
Method in brief: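 Test agents were screened against the mec2-1 yeast strain, with defined DNA repair or cell cycle alteration. Growth was scored as inhibition against vehicle-only controls.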

[2] = NCI Yeast Anticancer Drug Screen. Data for the sgs1 mgt1 strain (AID 161);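 further: 0% = growth of cultures given vehicle only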; details: S. cerevisiae sgs1 mgt1 strain, hits give high values
Method in brief: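 Read-out: growth inhibition vs vehicle controls. Cells: mutant yeast strain deficient in DNA damage repair.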

[3] = NCI Yeast Anticancer Drug Screen. Data for the CLN2oe strain (AID 163);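 further: 0% = growth of vehicle-only control cultures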; details: S. cerevisiae CLN2oe strain, hits give high values
Method in brief: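 Here, growth inhibition in a cell-cycle-altered yeast strain after compound exposure was quantified against vehicle control growth.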

[4] = NCI Yeast Anticancer Drug Screen. Data for the bub3 strain (AID 167); details: S. cerevisiae bub3 mutant strain, hits give high values
Method in brief: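 Screening used yeast with an engineered genetic alteration affecting cell cycle control. Compound-exposed cultures were compared with vehicle cultures, and reduced growth was taken as inhibition.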

[5] = NCI Yeast Anticancer Drug Screen. Data for the wt2 strain (AID 169);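 further: 0% = growth of vehicle-treated yeast cultures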; details: S. cerevisiae wt2 strain growth inhibition, hits give high values
Method in brief: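 Genetically defined yeast strains from a DNA-repair/cell-cycle panel were used. Compound-exposed yeast growth was measured, and the inhibition was calculated relative to vehicle treatment.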

[6] = NCI Yeast Anticancer Drug Screen. Data for the mlh1 strain (AID 171);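 further: 0% = growth of vehicle-treated control cultures of the same strain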; details: S. cerevisiae mlh1 strain growth inhibition, hits give high values
Method in brief: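 Here the genetically defined yeast mutant is grown with each compound, and the extent to which its growth falls below that of vehicle-exposed cells is reported.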

[7] = NCI Yeast Anticancer Drug Screen. Data for the sgs1 strain (AID 173);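 further: 0% = growth of vehicle-only control cultures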; details: S. cerevisiae sgs1 mutant, hits give high values
Method in brief: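 Relative growth inhibition, referenced to vehicle, was determined in a yeast strain with a defined alteration affecting DNA damage repair or cell cycle control after compound exposure.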

[8] = NCI Yeast Anticancer Drug Screen. Data for the rad18 strain (AID 177); details: S. cerevisiae rad18 mutant growth inhibition, hits give high values
Method in brief: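 Screen uses a yeast strain with a defined lesion in DNA damage repair; compound effect is read as loss of growth compared to untreated vehicle cultures.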

[9] = NCI Yeast Anticancer Drug Screen. Data for the rad52 strain (AID 147);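 further: 0% = growth of vehicle-treated control cultures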; details: S. cerevisiae rad52 mutant growth inhibition, hits give high values
Method in brief: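 Measured: yeast growth inhibition. System: strain with a defined DNA damage repair alteration. Reference: vehicle-treated control cultures.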

[10] = NCI Yeast Anticancer Drug Screen. Data for the wt1 strain (AID 149);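 further: 0% = growth of vehicle-treated wt1 cultures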; details: S. cerevisiae wt1 strain (SPY 50644) growth inhibition, hits give high values
Method in brief: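 Using yeast strain wt1, compound-induced growth inhibition was determined against vehicle-treated cultures.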

[11] = NCI Yeast Anticancer Drug Screen. Data for the rad50EPP+ strain (AID 151);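 further: 0% = growth of vehicle-treated control cultures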; details: S. cerevisiae rad50 mutant strain, hits give high values
Method in brief: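 One strain with a rad50 alteration (rad50EPP+) was compound-treated, its growth then compared to that of vehicle controls.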

[12] = NCI Yeast Anticancer Drug Screen. Data for the rad50 strain (AID 155);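 further: 0% = growth of vehicle-only cultures of the same strain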; details: S. cerevisiae rad50 strain growth inhibition, hits give high values
Method in brief: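 Relative growth inhibition (compound vs vehicle) was measured in yeast with a defined repair-gene alteration.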

[13] = NCI Yeast Anticancer Drug Screen. Data for the rad14 strain (AID 159);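 further: 0% = growth of vehicle-treated control cultures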; details: S. cerevisiae rad14 strain growth inhibition, hits give high values
Method in brief: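 Screen for anticancer potential: a yeast strain altered in DNA damage repair is grown with compound, and reduced growth is quantified against vehicle controls.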

[14] = NCI Yeast Anticancer Drug Screen. Data for the cln2 rad14 strain (AID 165);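 further: 0% = growth equal to vehicle treated cultures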; details: S. cerevisiae cln2 rad14 strain, hits give high values
Method in brief: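 Growth of compound-exposed yeast (cln2 rad14 genotype) measured and expressed as inhibition relative to vehicle.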

[15] = NCI Yeast Anticancer Drug Screen. Data for the mlh1 rad18 strain (AID 175); details: S. cerevisiae mlh1 rad18 strain growth inhibition, hits give high values
Method in brief: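 In this whole-cell yeast screen, a strain with altered DNA damage repair is challenged with compound, and its growth is measured against matched vehicle-treated controls.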

[16] = NCI Yeast Anticancer Drug Screen. Data for the mgt1 strain (AID 153); details: S. cerevisiae mgt1 mutant growth inhibition, hits give high values
Method in brief: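 After exposure of the mgt1 yeast mutant to compound, growth was measured and reported as inhibition compared with vehicle controls.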

[17] = at 5.0 µM (retest, dose inferred, filed as 0.5)
[18] = at 50.0 µM (retest, dose inferred, filed as 5.0)

Measured: growth inhibition

On1cnc(=S)c2[nH]cnc21
active: [2]; [18] 100% | [4]; [18] 99%
inactive: [1]; at 100.0 µM -1% | [2]; [17] 36% | [2]; at 50.0 µM 9.3% | [3]; at 1.2 µM 23% | [3]; at 3.7 µM 9% | [3]; at 11.0 µM -10% | [3]; at 33.0 µM 19% | [3]; at 100.0 µM 11% | [4]; at 1.2 µM -29% | [4]; at 3.7 µM -6% | [4]; [17] 17% | [4]; at 11.0 µM -17% | [4]; at 33.0 µM -3% | [4]; at 50.0 µM -6.65% | [4]; at 100.0 µM -8% | [5]; at 1.2 µM 2% | [5]; at 3.7 µM -6% | [5]; at 11.0 µM -11% | [5]; at 33.0 µM -4% | [5]; at 100.0 µM -19% | [6]; at 1.2 µM -6% | [6]; at 3.7 µM -14% | [6]; at 11.0 µM -28% | [6]; at 33.0 µM -29% | [6]; at 100.0 µM -37% | [7]; at 1.2 µM -22% | [7]; at 3.7 µM -26% | [7]; at 11.0 µM -16% | [7]; at 33.0 µM -44% | [7]; at 100.0 µM -32% | [8]; at 1.2 µM -40% | [8]; at 3.7 µM -33% | [8]; at 11.0 µM -55% | [8]; at 33.0 µM -61% | [8]; at 100.0 µM -67%

CN=C(N)N/N=C(\C)c1ccc2oc3ccc(/C(C)=N/NC(N)=NC)cc3c2c1
active: [9]; at 11.0 µM 88% | [9]; at 33.0 µM 98% | [9]; at 100.0 µM 98% | [10]; at 33.0 µM 98% | [10]; at 100.0 µM 98% | [11]; at 11.0 µM 70% | [11]; at 33.0 µM 96% | [11]; at 100.0 µM 98% | [12]; [17] 81% | [12]; at 11.0 µM 92% | [12]; at 33.0 µM 98% | [12]; [18] 98% | [12]; at 50.0 µM 90% | [12]; at 100.0 µM 98% | [13]; at 33.0 µM 98% | [13]; at 100.0 µM 98% | [2]; [18] 99% | [2]; at 50.0 µM 90.4% | [3]; at 33.0 µM 97% | [3]; at 100.0 µM 98% | [14]; [18] 98% | [14]; at 50.0 µM 91.8% | [4]; at 33.0 µM 97% | [4]; [18] 99% | [4]; at 50.0 µM 89.2% | [4]; at 100.0 µM 98% | [5]; at 11.0 µM 95% | [5]; at 33.0 µM 98% | [5]; at 100.0 µM 98% | [6]; at 33.0 µM 98% | [6]; at 100.0 µM 98% | [7]; at 33.0 µM 98% | [7]; at 100.0 µM 98% | [15]; [18] 98% | [15]; at 50.0 µM 87.5% | [8]; at 11.0 µM 70% | [8]; at 33.0 µM 98% | [8]; at 100.0 µM 98%
inactive: [9]; at 1.2 µM 11% | [9]; at 3.7 µM 28% | [10]; at 1.2 µM -8% | [10]; at 3.7 µM -21% | [10]; at 11.0 µM 11% | [11]; at 1.2 µM -17% | [11]; at 3.7 µM 23% | [12]; at 1.2 µM 34% | [12]; at 3.7 µM 64% | [13]; at 1.2 µM 4% | [13]; at 3.7 µM -18% | [13]; at 11.0 µM 43% | [2]; [17] 56% | [3]; at 1.2 µM -66% | [3]; at 3.7 µM -74% | [3]; at 11.0 µM 20% | [14]; [17] 13% | [4]; at 1.2 µM -14% | [4]; at 3.7 µM -24% | [4]; [17] 37% | [4]; at 11.0 µM 2% | [5]; at 1.2 µM -4% | [5]; at 3.7 µM 2% | [6]; at 1.2 µM -23% | [6]; at 3.7 µM -24% | [6]; at 11.0 µM 35% | [7]; at 1.2 µM -21% | [7]; at 3.7 µM -14% | [7]; at 11.0 µM 37% | [15]; [17] 54% | [8]; at 1.2 µM -13% | [8]; at 3.7 µM -13%

S=C(S)NCC1CCC(CNC(=S)S)CC1 (configuration not stated)
active: [9]; at 100.0 µM 81% | [11]; at 100.0 µM 81% | [16]; at 100.0 µM 89% | [12]; [18] 98% | [12]; at 100.0 µM 83% | [1]; [18] 98% | [1]; at 100.0 µM 94% | [13]; at 100.0 µM 92% | [4]; [18] 77% | [4]; at 100.0 µM 93% | [5]; at 100.0 µM 83% | [6]; at 100.0 µM 71% | [7]; at 100.0 µM 87% | [15]; [18] 99% | [8]; at 100.0 µM 78%
inactive: [9]; at 1.2 µM -10% | [9]; at 3.7 µM -12% | [9]; at 11.0 µM -12% | [9]; at 33.0 µM 20% | [11]; at 1.2 µM -3% | [11]; at 3.7 µM 3% | [11]; at 11.0 µM 24% | [11]; at 33.0 µM 41% | [16]; at 1.2 µM -8% | [16]; at 3.7 µM 0% | [16]; at 11.0 µM 5% | [16]; at 33.0 µM 18% | [12]; at 1.2 µM 8% | [12]; at 3.7 µM 3% | [12]; [17] 31% | [12]; at 11.0 µM -4% | [12]; at 33.0 µM 22% | [12]; at 50.0 µM 67% | [1]; at 1.2 µM -9% | [1]; at 3.7 µM -2% | [1]; [17] 64% | [1]; at 11.0 µM 5% | [1]; at 33.0 µM 43% | [1]; at 50.0 µM 59.1% | [13]; at 1.2 µM 13% | [13]; at 3.7 µM 19% | [13]; at 11.0 µM 13% | [13]; at 33.0 µM 27% | [2]; [17] -13% | [2]; [18] 61% | [14]; [17] -7% | [14]; [18] 46% | [4]; at 1.2 µM 16% | [4]; at 3.7 µM -10% | [4]; [17] 19% | [4]; at 11.0 µM 19% | [4]; at 33.0 µM 63% | [5]; at 1.2 µM -15% | [5]; at 3.7 µM -20% | [5]; at 11.0 µM -13% | [5]; at 33.0 µM 28% | [6]; at 1.2 µM -4% | [6]; at 3.7 µM 15% | [6]; at 11.0 µM 5% | [6]; at 33.0 µM 32% | [7]; at 1.2 µM -3% | [7]; at 3.7 µM 14% | [7]; at 11.0 µM 16% | [7]; at 33.0 µM 48% | [15]; [17] 44% | [15]; at 50.0 µM 43.5% | [8]; at 1.2 µM 2% | [8]; at 3.7 µM 6% | [8]; at 11.0 µM 16% | [8]; at 33.0 µM 18%
